Measured values reported in PubChem BioAssay.
Calls of active or inactive are those of the source.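 Rule for the calls, unless noted: active = normalized viability below 100% at a tested concentration; inactive = the rest.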

What was measured:
[1] = drug combination growth inhibition, ovarian cancer – cell-based, oncology-focused library, rucaparib conditional, profiling panel (AID 1508598); details: patient-derived ovarian cancer cells, CellTiter-Glo viability, 144 h, stronger effect = lower value
[2] = target: NAD(+) hydrolase SARM1 (Homo sapiens) (UniProt Q6SZW1); assay: blocking NAD cleavage by SARM1 SAM-TIR – cell lysate, NAD-Glo luminescence (AID 1508614;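 active = compound whose remaining NAD level is above about 45 nM, limit read from the data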;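 note: higher remaining NAD means stronger inhibition of SARM1 NADase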); details: SAM-TIR HEK293T lysate NADase, at 1 µM, stronger effect = higher value
NAD(+) hydrolase SARM1 (Homo sapiens), sequence (Q6SZW1 whole entry, looked up): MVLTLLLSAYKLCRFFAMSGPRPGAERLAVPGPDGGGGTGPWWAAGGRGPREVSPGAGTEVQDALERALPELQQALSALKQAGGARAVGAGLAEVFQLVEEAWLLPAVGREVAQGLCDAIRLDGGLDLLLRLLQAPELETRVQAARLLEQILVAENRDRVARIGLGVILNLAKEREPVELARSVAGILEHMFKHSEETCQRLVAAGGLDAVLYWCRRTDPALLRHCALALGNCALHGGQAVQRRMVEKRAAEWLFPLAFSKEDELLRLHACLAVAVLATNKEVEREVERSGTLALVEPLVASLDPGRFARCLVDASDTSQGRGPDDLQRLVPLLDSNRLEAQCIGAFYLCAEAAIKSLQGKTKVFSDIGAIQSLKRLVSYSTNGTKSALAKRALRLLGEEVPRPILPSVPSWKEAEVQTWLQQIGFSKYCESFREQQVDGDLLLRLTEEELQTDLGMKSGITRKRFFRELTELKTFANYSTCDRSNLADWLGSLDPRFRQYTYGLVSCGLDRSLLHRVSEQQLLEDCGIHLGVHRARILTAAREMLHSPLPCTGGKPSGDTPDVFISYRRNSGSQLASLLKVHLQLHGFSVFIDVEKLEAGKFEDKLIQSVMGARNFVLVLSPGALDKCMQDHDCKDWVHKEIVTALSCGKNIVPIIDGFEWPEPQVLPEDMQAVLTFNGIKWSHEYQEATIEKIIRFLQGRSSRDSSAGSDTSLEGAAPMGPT

[3] = at 0.000305 µM, OCI-C5x cells, with rucaparib 10 µM, 100% = cells with rucaparib alone
[4] = at 0.000305 µM, OCI-C5x cells, without rucaparib
[5] = at 0.000305 µM, OCI-P5x cells, with rucaparib 20 µM, 100% = cells with rucaparib alone
[6] = at 0.000305 µM, OCI-P5x cells, without rucaparib
[7] = at 0.00122 µM, OCI-C5x cells, with rucaparib 10 µM, 100% = cells with rucaparib alone
[8] = at 0.00122 µM, OCI-C5x cells, without rucaparib
[9] = at 0.00122 µM, OCI-P5x cells, with rucaparib 20 µM, 100% = cells with rucaparib alone
[10] = at 0.00122 µM, OCI-P5x cells, without rucaparib
[11] = at 0.00488 µM, OCI-C5x cells, with rucaparib 10 µM, 100% = cells with rucaparib alone
[12] = at 0.00488 µM, OCI-C5x cells, without rucaparib
[13] = at 0.00488 µM, OCI-P5x cells, with rucaparib 20 µM, 100% = cells with rucaparib alone
[14] = at 0.00488 µM, OCI-P5x cells, without rucaparib
[15] = at 0.0195 µM, OCI-C5x cells, with rucaparib 10 µM, 100% = cells with rucaparib alone
[16] = at 0.0195 µM, OCI-C5x cells, without rucaparib
[17] = at 0.0195 µM, OCI-P5x cells, with rucaparib 20 µM, 100% = cells with rucaparib alone
[18] = at 0.0195 µM, OCI-P5x cells, without rucaparib
[19] = at 0.0781 µM, OCI-C5x cells, with rucaparib 10 µM, 100% = cells with rucaparib alone
[20] = at 0.0781 µM, OCI-C5x cells, without rucaparib
[21] = at 0.0781 µM, OCI-P5x cells, with rucaparib 20 µM, 100% = cells with rucaparib alone
[22] = at 0.0781 µM, OCI-P5x cells, without rucaparib
[23] = at 0.313 µM, OCI-C5x cells, with rucaparib 10 µM, 100% = cells with rucaparib alone
[24] = at 0.313 µM, OCI-C5x cells, without rucaparib
[25] = at 0.313 µM, OCI-P5x cells, with rucaparib 20 µM, 100% = cells with rucaparib alone
[26] = at 0.313 µM, OCI-P5x cells, without rucaparib
[27] = at 1.25 µM, OCI-C5x cells, with rucaparib 10 µM, 100% = cells with rucaparib alone
[28] = at 1.25 µM, OCI-C5x cells, without rucaparib
[29] = at 1.25 µM, OCI-P5x cells, with rucaparib 20 µM, 100% = cells with rucaparib alone
[30] = at 1.25 µM, OCI-P5x cells, without rucaparib
[31] = at 5 µM, OCI-C5x cells, with rucaparib 10 µM, 100% = cells with rucaparib alone
[32] = at 5 µM, OCI-C5x cells, without rucaparib
[33] = at 5 µM, OCI-P5x cells, with rucaparib 20 µM, 100% = cells with rucaparib alone
[34] = at 5 µM, OCI-P5x cells, without rucaparib

CO[C@H]1C[C@H]2CC[C@@H](C)[C@@](O)(O2)C(=O)C(=O)N2CCCC[C@H]2C(=O)O[C@H]([C@H](C)C[C@@H]2CC[C@H](OC(=O)C(C)(CO)CO)[C@H](OC)C2)CC(=O)[C@H](C)/C=C(\C)[C@@H](O)[C@@H](OC)C(=O)[C@H](C)C[C@H](C)/C=C/C=C/C=C/1C
inactive: viability [1, 27] 100%
active: viability [1, 3] 93.5% | viability [1, 4] 93.2% | viability [1, 5] 85% | viability [1, 6] 85% | viability [1, 7] 97% | viability [1, 8] 95.7% | viability [1, 9] 77.3% | viability [1, 10] 69.5% | viability [1, 11] 88.7% | viability [1, 12] 91.6% | viability [1, 13] 71.8% | viability [1, 14] 56.9% | viability [1, 15] 93.2% | viability [1, 16] 88.2% | viability [1, 17] 71% | viability [1, 18] 58.4% | viability [1, 19] 93.3% | viability [1, 20] 84.7% | viability [1, 21] 70.8% | viability [1, 22] 56.6% | viability [1, 23] 96.4% | viability [1, 24] 87.6% | viability [1, 25] 71.6% | viability [1, 26] 57.7% | viability [1, 28] 95.8% | viability [1, 29] 77% | viability [1, 30] 55.6% | viability [1, 31] 93.4% | viability [1, 32] 88% | viability [1, 33] 59.8% | viability [1, 34] 54.1%

CC/C=C\C/C=C\C/C=C\C/C=C\C/C=C\C/C=C\CCC(=O)OCC (tested in a mixture with another compound)
inactive: remaining NAD [2] 10 nM

C[C@]12CC[C@H]3c4ccc(O)cc4CC[C@H]3[C@@H]1CC[C@H]2O
inactive: viability [1, 4] 130% | viability [1, 5] 103% | viability [1, 6] 110% | viability [1, 7] 105% | viability [1, 8] 111% | viability [1, 9] 101% | viability [1, 10] 116% | viability [1, 11] 109% | viability [1, 12] 124% | viability [1, 13] 104% | viability [1, 14] 112% | viability [1, 16] 115% | viability [1, 17] 109% | viability [1, 18] 112% | viability [1, 19] 100% | viability [1, 20] 119% | viability [1, 21] 108% | viability [1, 22] 109% | viability [1, 23] 108% | viability [1, 24] 118% | viability [1, 25] 100% | viability [1, 26] 114% | viability [1, 27] 100% | viability [1, 28] 124% | viability [1, 29] 110% | viability [1, 30] 113% | viability [1, 33] 107% | viability [1, 34] 110%
active: viability [1, 3] 95.7% | viability [1, 15] 99.5% | viability [1, 31] 81% | viability [1, 32] 94.8%

OC[C@@H](O)[C@@H](O)CO
inactive: remaining NAD [2] 10 nM

Nc1nc(F)nc2c1ncn2[C@H]1O[C@H](CO)[C@@H](O)[C@@H]1O
inactive: viability [1, 3] 101% | viability [1, 4] 120% | viability [1, 5] 104% | viability [1, 6] 108% | viability [1, 7] 106% | viability [1, 8] 117% | viability [1, 9] 103% | viability [1, 10] 107% | viability [1, 11] 112% | viability [1, 12] 120% | viability [1, 13] 102% | viability [1, 14] 112% | viability [1, 15] 109% | viability [1, 16] 116% | viability [1, 18] 113% | viability [1, 19] 106% | viability [1, 20] 111% | viability [1, 21] 110% | viability [1, 22] 113% | viability [1, 24] 112% | viability [1, 26] 112% | viability [1, 29] 110% | viability [1, 30] 107% | viability [1, 33] 106%
active: viability [1, 17] 97.4% | viability [1, 23] 89.3% | viability [1, 25] 99% | viability [1, 27] 80.7% | viability [1, 28] 82.4% | viability [1, 31] 79.6% | viability [1, 32] 11.9% | viability [1, 34] 38.5%

CC(=O)OCC(=O)[C@]1(O)[C@H](C)C[C@H]2[C@@H]3CCC4=CC(=O)C=C[C@]4(C)[C@]3(F)[C@H](O)C[C@@]21C
active: viability [1, 18] 99.6% | viability [1, 22] 98.1% | viability [1, 26] 94.5% | viability [1, 29] 97.6% | viability [1, 30] 94.3% | viability [1, 33] 88.4% | viability [1, 34] 84.6%
inactive: viability [1, 3] 119% | viability [1, 4] 119% | viability [1, 5] 107% | viability [1, 6] 108% | viability [1, 7] 121% | viability [1, 8] 125% | viability [1, 9] 105% | viability [1, 10] 106% | viability [1, 11] 131% | viability [1, 12] 122% | viability [1, 13] 110% | viability [1, 14] 105% | viability [1, 15] 124% | viability [1, 16] 123% | viability [1, 17] 109% | viability [1, 19] 118% | viability [1, 20] 112% | viability [1, 21] 104% | viability [1, 23] 113% | viability [1, 24] 113% | viability [1, 25] 100% | viability [1, 27] 122% | viability [1, 28] 123% | viability [1, 31] 115% | viability [1, 32] 110%
